Among all 390,000 compounds or so, about 2,600 (0.67%) were called active.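 How the source made its calls: active means mean inhibition of replicates at least 50% and at least half of replicates each reaching 50%; inconclusive means half or more replicates reach 50% but mean below 50%; inactive means the rest.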 The entries come from a sample that favours actives as a whole.
Biological target: Transforming acidic coiled-coil-containing protein 3 (Homo sapiens) (UniProt Q9Y6A5)
Assay: disruptors of ARNT/TACC3 protein interaction, primary screen, biochemical, AlphaScreen, single concentration (AID 623870);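 further: 0% = complete ARNT plus TACC3 wells and 100% = ARNT alone without TACC3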
Conditions: AlphaScreen His-ARNT PAS-B/GST-TACC3 binding, luminescence; at 9.99 µM; active compounds read high; TACC3 fragment carries E629A point mutation

Row | SMILES | inhibition
1 | CCOC(=O)N1CCN(C(=O)C(C)NC(=O)c2ccco2)CC1 (stereo not drawn) | -22% (inactive)
2 | C[C@@H]1CN([C@H](C)CO)C(=O)Cc2cc(NC(=O)Nc3cccc4ccccc34)ccc2O[C@@H]1CN(C)Cc1ccc(C(F)(F)F)cc1 | 0.147% (inactive)
3 | COCC#Cc1ccc2c(c1)O[C@@H](CN(C)Cc1ccccn1)[C@@H](C)CN([C@@H](C)CO)S2(=O)=O | -0.755% (inactive)
4 | COc1ccc(CNC(=O)C[C@H]2C[C@@H]3c4cc(NC(=O)NC5CCCC5)ccc4O[C@@H]3[C@H](CO)O2)cc1 | -2.96% (inactive)
5 | CCOc1ccc(-n2c(O)c(/C=N/Nc3nnc(C)c(=O)[nH]3)c3ccccc3c2=O)cc1 | 66.5% (active)
6 | CC(C)CC#Cc1cnc2c(c1)C(=O)N([C@@H](C)CO)C[C@H](C)[C@@H](CN(C)C(=O)c1ccc(F)cc1)O2 | 7.13% (inactive)
7 | CN(C)C(=O)[C@@H]1[C@@H](CO)[C@@H]2Cn3c(cccc3=O)[C@H]1N2CC1CCCCC1 | 10.9% (inactive)
8 | Cc1ccc(NC(=O)CSc2nn3c(=O)c(C)nnc3s2)cc1Cl | 56.2% (active)
9 | Cc1ccccc1OCCC(=O)Nc1c(C)n(C)n(-c2ccccc2)c1=O | 5.66% (inactive)
10 | COc1cc(C2c3cc4c(cc3C(O)C3COC(=O)C23)OCO4)cc(OC)c1OC (stereo not drawn) | -5.89% (inactive)
11 | CCC(=O)N1C[C@H](C)[C@H](OC)CN(C)C(=O)c2ccc(NS(C)(=O)=O)cc2OC[C@H]1C | 0.229% (inactive)
12 | CCNC(=O)[C@H]1[C@H](CO)[C@H]2Cn3c(ccc(-c4cccc(OC)c4)c3=O)[C@H]2N1Cc1nccs1 | -9.07% (inactive)
13 | COc1ccccc1-c1ccc([C@@H]2[C@@H](CO)N3CCCCN(C(=O)c4ccncc4)C[C@@H]23)cc1 | -0.716% (inactive)
14 | Cc1ccccc1N1CCN(C(=O)c2cccnc2)CC1 | -7.09% (inactive)
15 | CO[C@@H]1CN(C)C(=O)c2cc(NS(=O)(=O)Cc3ccccc3)ccc2OC[C@H](C)NC[C@H]1C | 1.43% (inactive)
16 | CCCNC(=O)Nc1ccc2c(c1)C(=O)N(C)C[C@@H](OC)[C@@H](C)CN(Cc1ccccn1)[C@@H](C)CO2 | -2.12% (inactive)
17 | C[C@@H]1CN([C@H](C)CO)S(=O)(=O)c2ccc(-c3cncnc3)cc2O[C@H]1CN(C)C(=O)Cc1ccccc1 | -17% (inactive)
18 | CC(C)CC#Cc1ccc2c(c1)O[C@H](CN(C)C(=O)c1cccnc1)[C@@H](C)CN([C@H](C)CO)S2(=O)=O | -3.52% (inactive)
19 | COc1ccc(S(=O)(=O)Nc2ccc3c(c2)CC(=O)N([C@H](C)CO)C[C@H](C)[C@H](CN(C)CC2CC2)O3)cc1 | -8.43% (inactive)
20 | CC(=O)N1[C@@H](CO)[C@@H]2c3ccccc3N(S(=O)(=O)c3ccccc3)C[C@@H]21 | 4.39% (inactive)
21 | CCOC(=O)c1ccc(Nc2cc3ccccc3c(=O)[nH]2)cc1 | 4.54% (active)
22 | O=C(C[C@H]1CC[C@@H](NC(=O)Cc2cccnc2)[C@H](CO)O1)Nc1ccc(-c2ccccc2)cc1 | -7.46% (inactive)
23 | COc1cc(-c2nnc(NC(=O)C3=COCCO3)o2)cc(OC)c1OC | 45.2% (active)
24 | COC(=O)C1=C(C)Nc2ncnn2C1c1cccnc1 (stereo not drawn) | 18.7% (active)
25 | CNC[C@@H]1OCCCC[C@H](C)Oc2ccc(NC(=O)Nc3ccc(OC)cc3)cc2C(=O)N([C@H](C)CO)C[C@@H]1C | -2.24% (inactive)

Row | SMILES | inhibition
26 | Cc1ccc(Oc2ccc3c(c2)C(=O)N(c2cccc4cccnc24)C3=O)cc1 | 1.71% (inactive)
27 | CCCN(C)C[C@@H]1Oc2cc(C#CCc3ccccc3)ccc2S(=O)(=O)N([C@H](C)CO)C[C@@H]1C | 1.97% (inactive)
28 | CCSC1(SCC)N=C(N)C2(C#N)C(c3ccccc3)NC(C)=CC12C#N (stereo not drawn) | 48.6% (active)
29 | CC1=NN(c2ccc(Cl)c(C(=O)O)c2)C(=O)/C1=C/c1ccc(-c2ccccc2[N+](=O)[O-])o1 | 29.2% (active)
30 | Cc1ccnc(NS(=O)(=O)c2ccc(NC(=O)c3ccc(S(=O)(=O)N4CCOCC4)cc3)cc2)n1 | -1.47% (inactive)
31 | O=C1O[C@@H](c2ccccc2)[C@@H](c2ccccc2)N2[C@@H](c3ccccc3OCCO)[C@]3(C(=O)Nc4ccccc43)[C@@H](C(=O)N3CCCCCCC3)[C@H]12 | 29.4% (inactive)
32 | Cc1coc2c1c(C)cc1oc(=O)c(CC(=O)NCC(=O)N[C@H](C(=O)O)C(C)C)c(C)c12 | 2.88% (inactive)
33 | COCC(=O)N1[C@H](CNC(=O)c2ccccn2)[C@H](c2ccccc2)[C@@H]1CO | 0.322% (inactive)
34 | CCNC(=O)C[C@H]1CC[C@@H]2[C@H](COc3ccc(NC(=O)Nc4cccc(Cl)c4)cc3C(=O)N2C)O1 | 4.93% (inactive)
35 | Cc1ccc(S(=O)(=O)N2CCCC2CO)cc1 (stereo not drawn) | -6.07% (inactive)
36 | c1ccc(-c2noc(-c3cccs3)n2)nc1 | 48.9% (active)
37 | C[C@@H]1CN([C@H](C)CO)C(=O)Cc2cc(NC(=O)CCC(F)(F)F)ccc2O[C@@H]1CN(C)CC1CCCCC1 | 2.83% (inactive)
38 | CN1[C@@H]2c3ccc(C4=CCCCC4)c(=O)n3C[C@H]1[C@H](CO)[C@H]2C(=O)NCc1ccc(F)cc1 | 3.89% (inactive)
39 | CC(OC(=O)CN1C(=O)COc2ccccc21)C(=O)NCc1ccc(F)cc1 (stereo not drawn) | -23.2% (inactive)
40 | OC[C@H]1[C@@H](c2ccc(C#CC3(O)CCCC3)cc2)[C@H]2CN(Cc3cncnc3)CCCCN21 | 0.497% (inactive)
41 | C[C@H]1CN([C@@H](C)CO)S(=O)(=O)c2ccc(-c3ccncc3)cc2O[C@@H]1CN(C)C(=O)CC1CC1 | -7.68% (inactive)
42 | Cc1cccc(S(=O)(=O)N[C@H]2CC[C@@H](CCNS(=O)(=O)c3ccccc3F)O[C@H]2CO)c1 | 1.77% (inactive)
43 | Cc1cc(C(=O)Nc2ccc3c(c2)C(=O)N(C)[C@@H]2CC[C@@H](CC(=O)NC4CCCC4)O[C@@H]2CO3)no1 | -5.47% (inactive)
44 | CC(C)CC#Cc1cnc2c(c1)C(=O)N([C@H](C)CO)C[C@H](C)[C@H](CN(C)C(=O)Nc1ccccc1F)O2 | -1.64% (inactive)
45 | O=C(C[C@@H]1C[C@@H]2c3cc(NS(=O)(=O)c4ccc(F)cc4)ccc3O[C@@H]2[C@H](CO)O1)NCc1ccccc1F | -1.77% (inactive)
46 | CNC[C@H]1Oc2cc(C#Cc3ccccc3)ccc2S(=O)(=O)N([C@@H](C)CO)C[C@@H]1C | 21.9% (inactive)
47 | COc1ccccc1C#Cc1ccc([C@@H]2[C@H](CO)N3CCCCN(CCC(F)(F)F)C[C@@H]23)cc1 | 26% (inactive)
48 | CC(NC(=O)COc1cccnc1[N+](=O)[O-])c1ccc(Cl)cc1Cl (stereo not drawn) | 1.05% (inactive)
49 | O=C(NC1CCCC1)[C@H]1[C@H](CO)[C@H]2Cn3c(ccc(-c4ccccc4F)c3=O)[C@@H]1N2C(=O)CC1CC1 | -1.58% (inactive)
50 | C[C@@H]1CN([C@@H](C)CO)C(=O)c2cccc(NC(=O)c3ccncc3)c2O[C@H]1CN(C)S(=O)(=O)c1ccc(F)cc1 | -8.57% (inactive)

Row | SMILES | inhibition
51 | CNC(=O)C[C@@H]1CC[C@@H]2[C@H](COc3ccc(NC(=O)Nc4ccccc4)cc3C(=O)N2C)O1 | -2.84% (inactive)
52 | CN(C[C@@H]1[C@H](c2ccccc2)[C@@H](CO)N1Cc1ccccn1)S(C)(=O)=O | 29.6% (inactive)
53 | Cc1nc2ccccc2c(=O)n1-c1ccc(NS(=O)(=O)c2ccc(F)cc2F)cc1 | -1.59% (inactive)
54 | COc1ccccc1-c1cn(CC[C@@H]2CC[C@@H](NC(=O)c3ccccc3F)[C@H](CO)O2)nn1 | 1.05% (inactive)
55 | CC(C)n1cnc2c(NCc3ccccc3)cc(OCC3CCN(C)CC3)cc21 | 28.3% (active)
56 | Cc1n[nH]c(=O)nc1N/N=C/c1cccs1 | 67.8% (active)
57 | CCOC(=O)N1CCN(C(c2cccnc2)c2ccc3cccnc3c2O)CC1 (stereo not drawn) | 61.4% (active)
58 | CO[C@H]1CN(C)C(=O)c2cc(NS(=O)(=O)CC(F)(F)F)ccc2OC[C@@H](C)N(C(=O)c2ccc3c(c2)OCO3)C[C@@H]1C | 8.14% (inactive)
59 | COc1ccc(S(=O)(=O)N[C@@H]2CC[C@@H](CC(=O)NCCc3ccccc3)O[C@@H]2CO)cc1 | -3.62% (inactive)
60 | CC[C@@H](C)[C@H](NC(=O)CCc1c(C)c2cc3c4c(oc3c(C)c2oc1=O)CCCC4)C(=O)O | -0.229% (inactive)
61 | CC=Cc1ccc2n(c1=O)C[C@@H]1[C@@H](CO)[C@H](C(=O)NCC3CC3)[C@H]2N1C(=O)c1ccccc1 (mixture of isomers) | -1.91% (inactive)
62 | O=C(Nc1cc(F)ccc1F)N1C[C@H]2[C@@H](c3ccccc31)[C@@H](CO)N2CC1CCCC1 | -1.12% (inactive)
63 | COc1ccccc1NC(=O)N(C)C[C@@H]1Oc2ncc(C#CCC(C)C)cc2C(=O)N([C@@H](C)CO)C[C@@H]1C | -5.04% (inactive)
64 | Fc1ccc(-c2ccc(CNCc3ccccn3)o2)cc1Cl | 59.1% (active)
65 | C[C@H](CO)N1C[C@H](C)[C@H](CN(C)S(C)(=O)=O)Oc2c(NC(=O)Nc3cccc4ccccc34)cccc2C1=O | 8.09% (inactive)
66 | COc1ccc(-c2ccc(CNCCCN3CCOCC3)o2)cc1Cl | 2.81% (inactive)
67 | N/C(=N\OC(=O)Cc1ccc([N+](=O)[O-])cc1)c1ccccn1 | 55.4% (active)
68 | Cc1oc2c(C)c3oc(=O)c(CC(=O)N[C@@H](CC(C)C)C(=O)N[C@@H](Cc4ccccc4)C(=O)O)c(C)c3cc2c1C | 2.61% (inactive)
69 | C[C@@H]1CN([C@@H](C)CO)C(=O)c2cc(NC(=O)Cc3ccccc3)ccc2O[C@@H](C)CCCCO[C@H]1CN(C)C(=O)Cc1ccccc1 | -2.35% (inactive)
70 | C[C@H]1CN([C@@H](C)CO)C(=O)c2c(c3ccccc3n2C)-c2ccccc2CO[C@H]1CN(C)S(=O)(=O)c1ccc(C#N)cc1 | 11.3% (inactive)
71 | O=C(OCC(=O)c1cccs1)c1ccc([N+](=O)[O-])o1 | -2.19% (inactive)
72 | CCc1n[nH]c(=S)n1/N=C/c1c[nH]c2ccc(Br)cc12 | -4.96% (inactive)
73 | Cc1ccccc1CSc1nnc(-c2ccccn2)n1N | 54.4% (active)
